The inhibition is the relative decrease from the control value, in per cent.

Hit rate of the full screen: of about 190,000 compounds, about 810 (0.43%) were called active. Rule as the data show it: active = inhibition above about 50%; inactive = the rest. The full list was thinned out, with actives kept by preference.

The target of this assay is Mannose-6-phosphate isomerase (Homo sapiens) (UniProt P34949). Put plainly: MPI enzyme activity inhibition – biochemical, fluorescence intensity, coupled assay, primary screen (AID 1209).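 Also: plate controls were DMSO vehicle for no effect and wells lacking substrate for full effect.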 As to conditions: purified PMI enzyme, at 20 µM, active compounds read high.
Mannose-6-phosphate isomerase (Homo sapiens), sequence (P34949 whole entry, looked up): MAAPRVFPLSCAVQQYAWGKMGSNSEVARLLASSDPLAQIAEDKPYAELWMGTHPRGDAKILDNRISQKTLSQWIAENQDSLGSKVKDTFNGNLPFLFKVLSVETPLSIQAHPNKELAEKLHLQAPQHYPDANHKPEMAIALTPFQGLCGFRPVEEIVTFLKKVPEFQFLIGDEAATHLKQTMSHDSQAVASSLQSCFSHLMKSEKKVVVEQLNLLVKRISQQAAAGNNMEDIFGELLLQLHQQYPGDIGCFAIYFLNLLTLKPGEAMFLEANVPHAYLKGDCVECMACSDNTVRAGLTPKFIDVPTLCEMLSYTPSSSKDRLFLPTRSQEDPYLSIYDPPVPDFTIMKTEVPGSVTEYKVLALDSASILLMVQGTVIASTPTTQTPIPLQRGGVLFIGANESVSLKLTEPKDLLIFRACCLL
As for `Cc1c(Nc2cc(N3CCCC(C)C3)c3nonc3c2[N+](=O)[O-])c(=O)n(-c2ccccc2)n1C` (configuration not stated), the inhibition was 45.8% (inactive).
`CN(Cc1nc2ccccc2c(=O)[nH]1)CC(O)COCc1ccco1` (configuration not stated): the inhibition was 11.4% (inactive).
Turning to `Oc1ccccc1-c1csc(-c2ccccc2)n1`, the inhibition was 12.8% (inactive).
Turning to `CCOC(=O)c1c(Cc2ccccc2)c[nH]c1C`, the inhibition is -17.6% (inactive).
The same measure for `O=C(NCC(O)c1ccc([N+](=O)[O-])cc1)c1cccc(S(=O)(=O)N2CCCC2)c1` (configuration not stated): 7.8% (inactive); for `COc1cc(-c2nnco2)cc(OC)c1OC`: 15% (inactive).
For `CC1(C)CC(CCC(=O)Nc2ccc(S(N)(=O)=O)cc2)C(=O)O1` (configuration not stated), the inhibition is -3.1% (inactive).
`COc1ccc2sc(/C=C/c3ccccc3O)[n+](C)c2c1`: the inhibition is 4.3% (inactive).
`CCc1ccc(C(=O)COC(=O)C(Cc2ccccc2)NC(=O)c2ccc(Cl)cc2)cc1` (configuration not stated): the inhibition is 11.2% (inactive).
Consider `O=S(=O)(NCCSCc1c(Cl)cccc1Cl)c1ccc2c(c1)OCCO2`, for which the inhibition is 2.4% (inactive).
The same measure for `COCCn1c(=NC(=O)C2COc3ccccc3O2)sc2cc(S(N)(=O)=O)ccc21` (configuration not stated): 12.8% (inactive).
Turning to `O=C(CSc1nc2ccc(Cl)cc2[nH]1)NCc1ccco1`, the inhibition is 1.5% (inactive).
The same measure for `O=C1CN(CC(=O)Nc2ccc(SC(F)F)cc2)CCN1`: 2.5% (inactive); for `COc1ccccc1NS(=O)(=O)c1ccc2oc(SCc3ccc(C#N)cc3)nc2c1`: 23.3% (inactive); for `Cc1ccc2sc(C)[n+](CCC(C)S(=O)(=O)[O-])c2c1` (configuration not stated): 1% (inactive).
Regarding `N#Cc1cn(CCOC(=O)c2cccc(C(F)(F)F)c2)c(=O)[nH]c1=O`, the inhibition was 4.3% (inactive).
The same measure for `C/C(=N/NC(=O)c1ccncc1)c1c[nH]c2ccccc12`: -0.2% (inactive).
For `O=[N+]([O-])c1ccc2c(c1)[nH]c(=S)n2-c1ccccc1`, the inhibition is 58.6% (active).
`CCOC(=O)c1c(-c2ccc(C)s2)csc1NC(=O)c1cccs1`: the inhibition was 1.1% (inactive).
Take `CC1(C)CC(N2CCCC2)=CC(=[N+]2CCCCCC2)C1`: the inhibition was 62.8% (active).
The same measure for `Cc1noc(C)c1C(=O)OCC(=O)NC(=O)NC12CC3CC(CC(C3)C1)C2`: -2.2% (inactive); for `Cc1ccc(O)c(CP(=O)(c2ccccc2)c2ccccc2)c1`: -4.9% (inactive); for `O=C(Nc1nc2ccccc2[nH]1)C1CCCC1`: 4.1% (inactive).
In the case of `CCOC(=O)/C(C(=O)Nc1ccccc1Cl)=C1/NC(C)(C)Cc2ccccc21`, the inhibition is 18.6% (inactive).
As to `COc1ccccc1NS(=O)(=O)c1cc(NC(=O)Nc2ccc(Cl)cc2Cl)ccc1N1CCCCC1`, the inhibition was 2% (inactive).
As for `CCOC(=O)COc1ccc2c(C#N)c3ccccn3c2c1`, the inhibition is 41.4% (inactive).
The same measure for `O=C(NN1C(=O)C2C3C=CC(C3)C2C1=O)c1ccncc1` (configuration not stated): -0.6% (inactive); for `Cc1ccc(/C=N\NC(=O)C2COc3cc4ccccc4cc3O2)o1` (configuration not stated): 5% (inactive).
The same measure for `CCOC(=O)c1c(NCc2ccccc2)n[nH]c1C`: 13.3% (inactive); for `CCOc1cc(CNc2ccc(N3CCCC3)cc2)cc(Cl)c1OC`: 83% (active); for `O=c1cc(CN2CCOCC2)c2c(ccc3ccccc32)o1`: 1.2% (inactive).
The same measure for `Cc1ccc(NC(=O)CSc2nnc(C)c(=O)n2N)c(C)c1`: 76.6% (active).
Regarding `O=C(CSC1CC(=O)N(c2ccc(C(=O)O)cc2)C1=O)Nc1ccc(Cl)cc1` (configuration not stated), the inhibition is -7.6% (inactive).
As to `CCCn1nc(C(=O)NC2CCCc3ccccc32)c2ccccc2c1=O` (configuration not stated), the inhibition is 6.9% (inactive).
The same measure for `O=C(CS(=O)(=O)c1cn(Cc2cccc(F)c2)c2ccccc12)N1CCOCC1`: 5.3% (inactive); for `COc1cc(C(=S)NCc2ccccc2)cc(Br)c1O`: 68.6% (active).
With `O=C(N/N=C/c1c[nH]c2ccccc12)c1sc2ccccc2c1Cl`, the inhibition was 17.1% (inactive).
The same measure for `CCOC(=O)c1c(N)sc(N)c1C(=O)OCC`: 60.1% (active); for `CCn1c(CCc2ccccc2)n[nH]c1=S`: -3% (inactive); for `COc1ccc(CN(CC2CCC(C(=O)O)CC2)C(=S)Nc2ccccc2OC)cc1` (configuration not stated): -7.5% (inactive).
The same measure for `CN(/N=C/c1ccco1)C1=NS(=O)(=O)c2ccccc21`: 10.9% (inactive).
On to `FC(F)(F)c1cccc(Cn2c3[n+](c4ccc(C(F)(F)F)cc42)CCCCC3)c1`, for which the inhibition is 1.3% (inactive).
The same measure for `CC(C)(C)Cc1nnc(NC(=O)Cc2ccc([N+](=O)[O-])cc2)s1`: -4.5% (inactive).
On to `C/C(CC(=O)N1CCN(C=O)CC1)=N\NC(=O)c1cc2ccccc2cc1O`, for which the inhibition is 84.9% (active).
The same measure for `Cc1cccc(-n2nnc(C(=O)NCc3ccco3)c2N)c1`: -18.8% (inactive); for `Cc1nc(NC(=O)c2ccccc2)sc1-c1csc(Nc2cccc(Cl)c2)n1`: 0.6% (inactive).
The same measure for `COc1ccc(N2CCC(CNC(=O)Nc3ccccc3)C2)cc1` (configuration not stated): 74.5% (active); for `CCNC(=O)CC1SC(=Nc2ccc(C)cc2)NC1=O` (configuration not stated): -4.7% (inactive).
The same measure for `CCN1/C(=C/c2cc[n+](C)cc2)C=Cc2cc(C)ccc21`: 46.3% (inactive); for `CCCC[n+]1c(C)sc2cc(OC)ccc21`: 16.5% (inactive).
As to `O=C1OC(Nc2ccc3ncccc3c2)c2ccccc21` (configuration not stated), the inhibition is 62.7% (active).
The same measure for `O=C(NCCN1C(=O)S/C(=C\c2ccccc2)C1=O)C1CCN(S(=O)(=O)c2cccs2)CC1`: 8.1% (inactive).
The same measure for `CC1=CC(=O)c2ccccc2C1=O`: -57.7% (inactive); for `COc1ccc(NC(=O)C(C)Oc2ccc(/C(C)=N\O)cc2)cc1` (configuration not stated): -0.3% (inactive).
The same measure for `CC(C)(C)CC(C)(C)NC(=S)Nc1ccc2nc(-c3ccccn3)c(-c3ccccn3)nc2c1`: -21.7% (inactive); for `CC(C)(C)NC(=O)COc1ccc(CNc2ccc3[nH]c(=O)[nH]c3c2)cc1`: 62.2% (active).
Regarding `COc1cccc(CNC(=O)C(c2ccc(Cl)cc2)C(C)C)c1` (configuration not stated), the inhibition was 10.2% (inactive).
For `CC(=O)Nc1c(O)nc(SCC(=O)Nc2sc3c(c2C#N)CCCCCC3)[nH]c1=O`, the inhibition is 1.2% (inactive).
The same measure for `Cc1ccccc1NC(=S)NC1CC2CCC(C1)N2Cc1ccco1` (configuration not stated): -0.8% (inactive).
The same measure for `COc1ccc(O)c(/C=N/n2c(-c3ccco3)csc2=Nc2cccnc2)c1`: 11.8% (inactive); for `O=C(NCc1cn2ccccc2n1)c1ccccc1`: -15.8% (inactive).
The same measure for `CN(C)CCCN(C(=O)c1cc2ccccc2oc1=O)c1nc2c(F)cccc2s1`: 7.5% (inactive).
`O=c1[nH]c2cc3c(cc2cc1CN(CCCO)C(=S)NCc1ccco1)OCO3`: the inhibition is 11.2% (inactive).
Regarding `CC(=O)Nc1ccc(N(C(=O)Cn2nnc3ccccc32)C(C(=O)NC2CCCC2)c2ccc(O)c(O)c2)cc1` (configuration not stated), the inhibition was 61.2% (active).
The same measure for `Cc1ncc(CO)c(/C=N/NC(=O)c2ccc(Br)cc2)c1O`: 15.7% (inactive); for `O=[N+]([O-])c1ccc(O)c2cccnc12`: -10.1% (inactive); for `COCC(=O)N(C)c1nnc(-c2cnccn2)s1`: -3.9% (inactive).
As to `C/C(=N\N=C(N)N)c1cccc(Cl)c1`, the inhibition is 11.7% (inactive).
The same measure for `CC(C)=CC(=O)OCC(=O)Nc1ccc(Cl)cn1`: 7% (inactive).
As for `CCn1c(COc2ccccc2OC)nnc1SCC#N`, the inhibition is 5.9% (inactive).
Consider `COc1ccccc1C(OC(=O)c1cccs1)C(=O)NCc1ccco1` (configuration not stated), for which the inhibition was -1.9% (inactive).
The same measure for `Cc1cc(C)c2nc3s/c(=C/c4ccccc4)c(=O)n3c2c1`: 57.6% (active).
For `O=C(CN1CCN(Cc2ccccc2)CC1)Nc1ccc(-n2cnnn2)cc1`, the inhibition is -1.5% (inactive).
`COc1ccc(-c2nnn(CC#N)n2)cc1OC`: the inhibition was -3.6% (inactive).
In the case of `Cc1ccc(S(=O)(=O)/N=C2/C=C(Sc3ncn[nH]3)C(=O)c3ccccc32)cc1`, the inhibition was 101% (active).
Turning to `CC1=NC(C)(C)Cc2ccccc21`, the inhibition is 7.7% (inactive).
The same measure for `CCC(=O)n1nc(-c2cccnc2)nc1NCc1ccc(OC)cc1`: 8.8% (inactive); for `Cc1cc(C)c(C#N)c(Cl)n1`: 21% (inactive).
As for `CC1CCCN(C(=S)SCC(=O)c2cc(Br)cc(Br)c2O)C1` (configuration not stated), the inhibition is 66.4% (active).
Consider `Nc1ccccc1N=c1ssnc1Cl`, for which the inhibition is 61.4% (active).
The same measure for `O=S(=O)(NC1=NCCC1)c1cccc(NC(=S)NCCc2ccccc2)c1`: 2.3% (inactive); for `COc1ccc(-c2csc(NC(=O)Cc3cccc4ccccc34)c2C(=O)O)cc1`: -0.1% (inactive).
Take `O=C(c1ccccc1)c1coc2c1C(=O)c1ccccc1C2=O`: the inhibition was -42.6% (inactive).
The same measure for `Cc1ccc(C(c2nnnn2C(C)(C)C)N2CCC(C)CC2)cc1` (configuration not stated): -7.6% (inactive).
On to `S=C(c1ccc(-c2cc(Cl)ccc2Cl)o1)N1CCOCC1`, for which the inhibition was 11.6% (inactive).
With `CCOC(=O)C1C(c2ccc(O)c(OCC)c2)NC(=S)NC1(O)C(F)(F)F` (configuration not stated), the inhibition was -6.6% (inactive).
Consider `CCOC(=O)c1c(C)oc2c1c(C=NCC1CCCO1)c(O)c1ccccc12` (configuration not stated), for which the inhibition was 63.6% (active).
The same measure for `Fc1ccc(N=c2ssnc2Cl)c(F)c1`: 80.9% (active).
As for `O=C(NCCN1CCOCC1)NC1(C(F)(F)F)Oc2ccc(Cl)cc2O1` (configuration not stated), the inhibition is 60.2% (active).
The same measure for `O=C(O[C@@H]1Cc2c(O)cc(O)cc2O[C@@H]1c1cc(O)c(O)c(O)c1)c1cc(O)c(O)c(O)c1`: 67.2% (active); for `COCCn1c(C(=O)N2CCCC2)cc2c1C[C@H]1CN(C(=O)c3ccccc3)[C@@](Cc3ccc(F)cc3)(C(=O)OC)[C@@H]21`: 13.8% (inactive); for `O=C(Nc1ccc(N2CCCC2)c(Cl)c1)c1ccccc1[N+](=O)[O-]`: -3.5% (inactive).
The same measure for `CCOC(=O)C1=C(C)Nc2ccccc2N=C1NC(=O)Cc1ccc(OC)cc1`: 1.1% (inactive); for `C(=C\c1ccccc1)/C=N/Nc1nc(N2CCOCC2)nc(N2CCOCC2)n1`: -1.4% (inactive); for `CCOC(=O)N1CCN(Cc2cc(Cl)c3cccnc3c2O)CC1`: 54.9% (active).
The same measure for `O=C(c1cccnc1)N1CCN(c2ccc(Cl)cc2)CC1`: -6.6% (inactive); for `CCCCCC(=O)Nc1ccc2ccccc2c1`: 16.7% (inactive).

These data come from PubChem BioAssay AID1209 (Sanford-Burnham Center for Chemical Genomics, 2008).
